# Source: PubChem BioAssay (EPA / NIEHS)
# Active and inactive are the calls of the source. Rule for the calls: active = hit-call score of the fitted dose curve at least 0.9, where 1 is the maximum; inconclusive = response in the unintended direction; inactive = score below 0.9.
# Test system: IYD (gene 389434)
# Experiment: CCTE_GLTED_hIYD: CCTE's human Iodotyrosine Deiodinase (xIYD) Inhibition Assay, Great Lakes Toxicology and Ecology Division (GLTED) Lab (AID 2284317);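 note: cell-free human IYD enzyme made in baculovirus insect cells; iodide freed from monoiodotyrosine measured by cerium arsenite color change at 420 nm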
# In short: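 hIYD: baculovirus-expressed human IYD deiodinated monoiodotyrosine for 3 h with test chemical; free iodide was measured by Sandell-Kolthoff absorbance at 420 nm and normalized to MNT and DMSO/NaOH controls.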
compound,measurement,value
N[C@@H](Cc1ccc(O)c([N+](=O)[O-])c1)C(=O)O,AC50,25.3 nM (active)
